From PubChem
TDP1 cell noCPT – qHTS for Inhibitors of human tyrosyl-DNA phosphodiesterase 1 (TDP1): qHTS in cells in absence of CPT | DT40 Tdp1-/- hTDP1 cells, no CPT, ATP luminescence, 48 h | Potency, µM (top dose mostly 46.2 µM), without a hit: at the top dose activity change, negative = growth inhibition, actives largely listed as inhibitors | 420,000 tested, 15% active | AID 686978, 2013; further: nearly all actives have a fitted effect of over 55% in size
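Stably hTDP1-transfected Tdp1-null chicken DT40 cells were treated with library compounds minus camptothecin and grown for at least 48 hr at 37 °C, after which cellular ATP was quantified by luminescence.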
HT1080 IDH1KD tx – HT-1080 IDH1 knockdown cell toxicity (counter line). HT-1080 IDH1 knockdown viability, ATP luminescence, 48 h. Potency, µM (top dose mostly 46.1 µM), for inactives: top-dose activity, negative = toxicity, most hits filed as cytotoxic. 360,000 tested, 2% active;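 further: 0% = DMSO wells and -100% = cell-free medium wells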
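Assay cells: HT-1080 with IDH1 knockdown, 750 per well, RPMI/5% FBS. Exposure: 48 h at 37 °C following 2 h pre-incubation. Read: CellTiter-Glo luminescence; fitted concentration-response, curve class assigned.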
KB-V1 cytotox – KB-V1 MDR subline cytotoxicity | KB-V1 MDR cells viability, CellTiter-Glo, 72 h | Potency, µM (series often up to 46.1 µM), usual class: cytotoxic | 400,000 tested, 3.4% active; further: nearly all actives have a fitted effect of over 60% in size
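Following 72 h at 37 degrees C with compound, KB-V1 cell viability was read by CellTiter-Glo luminescence, medium being phenol-red-free DMEM plus 10% FBS; concentration-response parameters came from normalized, curve-fitted qHTS data.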
HT1080-NT tox – kills 2HG-producing HT-1080-NT fibrosarcoma cells; HT-1080-NT fibrosarcoma viability, CellTiter-Glo ATP luminescence, 48 h; Potency, µM (titrated, usually from 46.1 µM), without a hit: at the top dose activity, negative = less viability, hits mostly cytotoxic; 360,000 tested, 1.6% active;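 further: NT is the 2HG producing partner of a matched IDH1 knockdown line; 0% = DMSO-treated cells and -100% = media-only wells without cells; nearly all actives have a fitted effect of over 55% in size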
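Viability by CellTiter-Glo luminescence after 48 h compound exposure at 37C of HT-1080-NT cells (750/well, RPMI, 5% FBS). % activity scaled between DMSO wells and medium-only wells, then curve-fitted and categorized by curve class.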
TDP1 cell CPT – DT40-hTDP1 cell growth loss with CPT; chicken DT40 Tdp1-/-;hTDP1 cells + 20 nM CPT, ATP luminescence, 48 h; Potency, µM (titrated, usually from 46.2 µM), for the others: at the top dose activity change, negative = growth inhibition, most hits filed as inhibitors; 420,000 tested, 12% active; AID 686979; further: nearly all actives have a fitted effect of over 55% in size
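Chicken DT40 Tdp1-/- cells stably complemented with human TDP1 were seeded at 400 cells/well in medium containing 20 nM camptothecin, exposed to pin-transferred compounds, and grown at 37 °C for at least 48 hr. Viability was read as ATP luminescence.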
KB-3-1 cytotox – kills parental KB-3-1 adenocarcinoma cells. KB-3-1 viability, CellTiter-Glo ATP luminescence, 72 h. 400,000 tested, 1.4% active. AID 1347075. Potency, µM (titrated, usually from 46.1 µM), actives largely listed as cytotoxic; further: nearly all actives have a fitted effect of over 60% in size
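Cytotoxicity in the drug-sensitive parental line KB-3-1 was scored as loss of CellTiter-Glo luminescence following 72 h incubation with compound. Values come from curve fitting of normalized concentration-response data.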
Numbers without * were called inactive. Only some compounds are listed: those with a hit (about 19% of all), similar ones and a draw of the others. The call rests on the fitted dose curve; in most records, active means well fitted curve in the direction sought with a large enough effect; inconclusive means small, poorly fitted or top-dose-only effect, or another doubt; inactive means no such curve, though single readings can be large; an effect the other way counts as inactive or inconclusive. Unless noted, on the % scale 0 is the no-effect control and ±100 the full control effect; potency means the concentration at half of the fitted maximal effect.

Results for Cc1ccc(NC(=O)CCNC(=O)c2ccccc2Cl)cc1S(=O)(=O)N1CCCCCC1 ?
TDP1 cell noCPT: inconclusive; HT1080 IDH1KD tx: -8.1%; KB-V1 cytotox: inactive; HT1080-NT tox: -7.4%; TDP1 cell CPT: inconclusive; KB-3-1 cytotox: inactive

How did COc1ccc(-c2cc(C(=O)N3CC(C)CC(C)C3)c3ccccc3n2)cc1 (centres undefined) do in these assays?
TDP1 cell noCPT: 20.6µM*; HT1080 IDH1KD tx: 1.1%; KB-V1 cytotox: inactive; HT1080-NT tox: 1.7%; TDP1 cell CPT: inconclusive; KB-3-1 cytotox: inactive

Results for CCCCNc1nc(Oc2ccc(=O)n(C)n2)nc(N2CCOCC2)n1 ?
TDP1 cell noCPT: -21.8%; KB-V1 cytotox: inactive; TDP1 cell CPT: -12.7%; KB-3-1 cytotox: inactive

Results for N#Cc1ccc(NC(=O)c2nc(-c3ccccc3)n(-c3ccccc3)n2)cc1 ?
TDP1 cell noCPT: inconclusive; HT1080 IDH1KD tx: 12.1%; KB-V1 cytotox: inactive; HT1080-NT tox: 8.1%; TDP1 cell CPT: inconclusive; KB-3-1 cytotox: inactive

Results for COc1ccc(C(=O)Cc2ccc(OC)c(OC)c2)c(OC)c1 ?
TDP1 cell noCPT: inconclusive; HT1080 IDH1KD tx: 6.8%; KB-V1 cytotox: 13µM*; HT1080-NT tox: -8.6%; TDP1 cell CPT: inconclusive; KB-3-1 cytotox: inactive

Results for COc1cccc(NC(=O)CN(C)C(=O)c2ccc(COc3ccccc3)cc2)c1 ?
TDP1 cell noCPT: 16.4µM*; HT1080 IDH1KD tx: -11.6%; KB-V1 cytotox: inconclusive; HT1080-NT tox: -12.0%; TDP1 cell CPT: inconclusive; KB-3-1 cytotox: inactive

Results for O=C(O)CC/C=C\C[C@@H]1CO[C@H](c2ccccc2Cl)O[C@@H]1c1ccccc1O ?
TDP1 cell noCPT: -2.6%; TDP1 cell CPT: 5.7%

What do the screens show for `CCOC(=O)c1c(C)[nH]c(C)c1S(=O)(=O)NCC(=O)NCc1cccc(Br)c1`?
TDP1 cell noCPT: -22.9%; KB-V1 cytotox: inactive; TDP1 cell CPT: -22.0%; KB-3-1 cytotox: inactive

What do the screens show for `COCCn1ccc2c(OCC(=O)Nc3ccccc3OC)cccc2c1=O`?
TDP1 cell noCPT: 20.6µM*; HT1080 IDH1KD tx: -22.1%; KB-V1 cytotox: inconclusive; HT1080-NT tox: -13.2%; TDP1 cell CPT: 18.4µM*; KB-3-1 cytotox: inactive

How did COc1ccccc1NC(=O)CC1Sc2ccc(C(F)(F)F)cc2NC1=O (centres undefined) do in these assays?
TDP1 cell noCPT: -23.0%; KB-V1 cytotox: inactive; TDP1 cell CPT: -19.2%; KB-3-1 cytotox: inactive

How did Nc1nc2ccccc2cc1C(=O)NCc1ccc(-c2ccccc2)cc1 do in these assays?
TDP1 cell noCPT: 0.164µM*; HT1080 IDH1KD tx: 1.3µM*; KB-V1 cytotox: 2.59µM*; HT1080-NT tox: inconclusive; TDP1 cell CPT: 1.03µM*; KB-3-1 cytotox: 2.31µM*

How did Cc1ccc(-c2nnc(Nc3cccc(Cl)c3)c3ccccc23)cc1S(=O)(=O)N1CCN(C)CC1 do in these assays?
TDP1 cell noCPT: 20.6µM*; TDP1 cell CPT: 11.6µM*

Results for O=C1NC[C@H](c2ccccc2)OC(=O)[C@H](Cc2ccc(F)cc2)C/C=C\C[C@H]1CC(=O)N(CCO)Cc1ccccc1 ?
TDP1 cell noCPT: 8.2µM*; HT1080 IDH1KD tx: inconclusive; KB-V1 cytotox: inconclusive; HT1080-NT tox: inconclusive; TDP1 cell CPT: 10.3µM*; KB-3-1 cytotox: inconclusive

How did COc1cccc(NC(=O)c2ccc(S(=O)(=O)NCc3cccnc3)cc2)c1 do in these assays?
TDP1 cell noCPT: inconclusive; HT1080 IDH1KD tx: -17.1%; KB-V1 cytotox: 18.4µM*; HT1080-NT tox: -18.9%; TDP1 cell CPT: inconclusive; KB-3-1 cytotox: inactive

What do the screens show for `CCc1cccc(C)c1NC(=S)N(CCN(C)C)C(C)c1ccco1` (centres undefined)?
TDP1 cell noCPT: inconclusive; HT1080 IDH1KD tx: 1.4%; KB-V1 cytotox: inconclusive; HT1080-NT tox: 0.0%; TDP1 cell CPT: 18.4µM*; KB-3-1 cytotox: inactive

Results for CCCn1c(SCc2nc(-c3ccc(OC)cc3OC)no2)nnc1-c1ccc(Cl)cc1 ?
TDP1 cell noCPT: 25.9µM*; KB-V1 cytotox: inactive; TDP1 cell CPT: 20.6µM*; KB-3-1 cytotox: inactive

How did Cc1nc2ccccc2c(=O)n1/N=C/c1cccs1 do in these assays?
TDP1 cell noCPT: inconclusive; HT1080 IDH1KD tx: 5.9%; KB-V1 cytotox: inactive; HT1080-NT tox: 14.7%; TDP1 cell CPT: inconclusive; KB-3-1 cytotox: inactive

What do the screens show for `COc1ccc(NC(=O)c2csc3c2CCCC3)cc1`?
TDP1 cell noCPT: -23.0%; HT1080 IDH1KD tx: inconclusive; KB-V1 cytotox: inactive; HT1080-NT tox: -1.7%; TDP1 cell CPT: -21.0%; KB-3-1 cytotox: inactive

What do the screens show for `CC(C)Cn1c(N)c(C(=O)CSc2ncccn2)c(=O)n(C)c1=O`?
TDP1 cell noCPT: 10.3µM*; HT1080 IDH1KD tx: 7.6%; KB-V1 cytotox: inconclusive; HT1080-NT tox: 6.0%; TDP1 cell CPT: inconclusive; KB-3-1 cytotox: inactive

How did Cc1ncc2c(c1CNC(=O)c1ccccc1F)CCN(C(=O)c1ccc3c(c1)OCCO3)C2 do in these assays?
TDP1 cell noCPT: 0.13µM*; TDP1 cell CPT: 0.058µM*

What do the screens show for `Cc1cccc2c1cnn2C(=O)Nc1ccccc1Cl`?
TDP1 cell noCPT: inconclusive; HT1080 IDH1KD tx: 16.8%; KB-V1 cytotox: inactive; HT1080-NT tox: 22.0%; TDP1 cell CPT: inconclusive; KB-3-1 cytotox: inactive

How did CCC(C)(C)NC(=O)C(c1ccccc1)N(Cc1cccnc1)C(=O)c1csnn1 (centres undefined) do in these assays?
TDP1 cell noCPT: -6.9%; HT1080 IDH1KD tx: 12.6%; KB-V1 cytotox: 13µM*; HT1080-NT tox: 5.9%; TDP1 cell CPT: -1.7%; KB-3-1 cytotox: inactive

What do the screens show for `CCc1ccc2c(c1)-c1ccccc1S(=O)(=O)N2CC(=O)N1CCCCC1`?
TDP1 cell noCPT: inconclusive; KB-V1 cytotox: inactive; TDP1 cell CPT: inconclusive; KB-3-1 cytotox: inactive
